From PubChem BioAssay
PLK1 PBD inh – qHTS for Inhibitors of PLK1-PDB (polo-like kinase 1 - polo-box domain): Primary Screen; Serine/threonine-protein kinase PLK1 (Homo sapiens), P53350; Plk1 PBD binding of FITC phosphopeptide, fluorescence polarization; Potency, µM, without a hit: max response, negative = inhibition, usual class: inhibitors; actives 2.8% (n = 360,000); further: potency means the concentration at half of the fitted maximal effect; series mostly up to about 57 µM; on the % scale 0 is the no-effect control and ±100 the full control effect; nearly all actives have a fitted effect of over 65% in size
JMJD2A Tudor – qHTS Assay for Inhibitors of JMJD2A-Tudor Domain; Potency, µM (series often up to 114 µM), for the others: at the top dose activity change, negative = inhibition, most hits filed as inhibitors; Lysine-specific demethylase 4A (Homo sapiens), O75164; actives 4.4% (n = 390,000); AlphaScreen JMJD2A-Tudor / H3K4me3 peptide binding; further: potency means the concentration at half of the fitted maximal effect; on the % scale 0 is the no-effect control and ±100 the full control effect; nearly all actives have a fitted effect of over 50% in size
G9a block – qHTS Assay for Inhibitors of Histone Lysine Methyltransferase G9a. Potency, µM (top dose mostly 102 µM), for the others: at the top dose activity, negative = inhibition, most hits filed as inhibitors. actives 8.8% (n = 350,000). G9a H3K9 monomethylation, AlphaScreen, 2 h; further: potency means the concentration at half of the fitted maximal effect; on the % scale 0 is the no-effect control and ±100 the full control effect; nearly all actives have a fitted effect of over 75% in size
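Signal arises when biotinylated H3K9 peptide, once monomethylated, bridges streptavidin donor and antibody-captured acceptor beads. Enzyme at 20 nM was preincubated 15 min with test compounds; peptide 500 nM and SAM 20 uM then reacted for 2 h.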
HP1b chromo inh – HTS for Inhibitors of HP1-beta Chromodomain Interactions with Methylated Histone Tails; Chromobox protein homolog 1 (Homo sapiens), P83916; AlphaScreen HP1-beta / biotin-H3K9me3 peptide binding; Potency, µM (titrated, usually from 114 µM), for inactives: at the highest dose activity change, negative = inhibition, actives largely listed as inhibitors; actives 0.56% (n = 390,000); AID 540317, 2011; further: potency means the concentration at half of the fitted maximal effect; nearly all actives have a fitted effect of over 70% in size
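AlphaScreen: HP1-beta (50 nM) preformed 30 min with biotin-H3(1-18)K9me3 peptide (50 nM) in PBS pH 7.4, 0.01% Tween-20. Compound added for 30 min at RT, then streptavidin donor/nickel chelate acceptor beads (10 ug/mL) for 30 min.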
BAZ2B inh – qHTS Assay for Inhibitors of BAZ2B; actives 4.4% (n = 360,000); Bromodomain adjacent to zinc finger domain protein 2B (Homo sapiens), Q9UIF8; AlphaScreen BAZ2B-H3K14Ac peptide displacement; Potency, µM (titrated, usually from 114 µM), without a hit: top-dose activity change, negative = inhibition, most hits filed as inhibitors; further: potency means the concentration at half of the fitted maximal effect; on the % scale 0 is the no-effect control and ±100 the full control effect; nearly all actives have a fitted effect of over 60% in size
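Protein-peptide AlphaScreen: BAZ2B 50 nM, b-H3K14Ac 50 nM, 1x PBS pH 7.4 + 0.01% Tween-20. Preincubation 30 min RT; cpd 30 min RT (top 110 uM); beads 20 min RT, light-protected.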
PI5P4K alpha inh – qHTS for Inhibitors of phosphatidylinositol 5-phosphate 4-kinase (PI5P4K) | actives 1.2% (n = 330,000) | max response, % | PI5P4Kalpha enzyme, ADP-Glo luminescence, 60 min; active compounds read low | AID 652105, 2013; active means max response of -50% or lower; inconclusive means between -30% and -50%; inactive means -30% or higher; further: value at the top dose of about 77 µM; on the % scale 0 is the no-effect control and ±100 the full control effect
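Single end-point luminescence (ADP-Glo) quantified ADP from PI5P4Kalpha turnover; ATP 5 microM final, 1 h at RT, 0.1% CHAPS and 0.28 mM EGTA in HEPES pH 7.4.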
Active calls of the source: *; ? = inconclusive; / = no result given; ! = a repeat was not active; [ ] = remark or other dose. An excerpt weighted towards active compounds, which were near 12% of everything screened. Unless noted, the call rests on the fitted dose curve; in most records, active means well fitted curve in the direction sought with a large enough effect; inconclusive means small, poorly fitted or top-dose-only effect, or another doubt; inactive means no such curve, though single readings can be large; an effect the other way counts as inactive or inconclusive.

SMILES	PLK1 PBD inh	JMJD2A Tudor	G9a block	HP1b chromo inh	BAZ2B inh	PI5P4K alpha inh
Cc1c(C(=O)NCCc2ccccc2)oc2ccc(S(=O)(=O)N3CCOCC3)cc12	0%	-16%	-6%[59 µM]	20%	7%	10
CC(=O)c1cc(-c2ccccc2)n(CCC(=O)NC2CCCCC2)c1C	-1%	-15%	5%[59 µM]	25%	50µM*!	5
COc1ccc(C(=S)Nc2ccc(C)cc2)cc1	21µM*	-25%	10µM*	?	-4%	-17
COC(=O)c1sccc1NC(=O)c1cccnc1	27µM*	89µM*	1%[59 µM]	-1%	3%	0
COc1ccc(-c2nc3scc(CCNS(=O)(=O)c4cccc(C(C)=O)c4)n3n2)cc1	/	-26%	-6%[59 µM]	9%	-16%	/
O=S(=O)(c1ccc(C(F)(F)F)cc1)N1CCN(CCc2ccccc2)CC1	-6%	-3%	2%	58%	2%	9
Cc1c(-n2c(=S)[nH]c3ccccc3c2=O)c(=O)n(-c2ccccc2)n1C	-14%	20µM*	?	19%	-5%	2
CC(C)C[C@H]1COc2cccc(N(C)CCO)c2S(=O)(=O)N1	2%	/	/	/	/	3
CCOC(=O)c1cccc(Nc2cc(-c3ccccc3)ncn2)c1	/	-1%	16µM*	?	50µM*	/
CCCCCCCCN1C(=O)[C@H](CC(=O)NCc2ccc(OC)c(OC)c2)C[C@@]2(C(=O)OC)CCCCC=C12	0%	/	/	/	/	23
CCn1c(-c2csc(C(C)C)c2)n[nH]c1=S	-17%	10µM*	1.6µM*	?	-10%	-19
O=C(C1CCN(S(=O)(=O)c2ccc(F)cc2)CC1)N1CC=C(c2ccccc2)CC1	-2%	-6%	14µM*	20%	-3%	-1
O=C(N/N=C1/CC2C=CCC12)c1ccco1 (stereo not drawn)	30µM*	50µM*	-7%[59 µM]	9%	-28%	1
COc1cccc(CNC(=O)CCS(=O)(=O)c2ccc3c(c2)CC(C)N3C(=O)C2CC2)c1 (stereo not drawn)	21µM*	-7%	13%	-2%	-4%[57.1 µM]	1
CC1Cc2cc(/C(O)=C3/C(=O)C(=O)N(CCN4CCOCC4)C3c3cccc(O)c3)ccc2O1 (stereo not drawn)	-5%	-23%	?	27%	-6%	/
CCC(CC)C(=O)N1c2ccccc2C(C)(c2ccccc2)CC1(C)C (stereo not drawn)	/	24%	15%[59 µM]	68%	20%	/
O=C(NCn1ccc(=O)[nH]c1=S)c1ccccc1	-2%	-19%	56µM*	-14%	-4%	-5
COc1cc(CN2CCN(c3cccc(C)c3C)CC2)cc(OC)c1O	-7%	1µM*	?	-33%	50µM*	/
COc1ccc(Nc2nc(N)nc(CSC(=S)N3CCCCC3)n2)cc1	-1%	?	?	-16%	71µM*	5
O=[N+]([O-])/C(C(Cl)=C(Cl)Cl)=C1\Nc2ccccc2O1	?	40µM*	35µM*	?	50µM*	-12
Cc1ccc(C2/C(=C(/O)c3cnn(-c4ccccc4)c3C)C(=O)C(=O)N2CCN2CCOCC2)o1 (stereo not drawn)	1%	?	?	14%	79µM*	-4
COc1ccccc1OCCC(=O)Nc1ccc2c(c1)OCO2	-8%	-15%	/	23%	/	-1
Cc1csc2nc(CCNS(=O)(=O)c3ccc(F)cc3)cn12	/	-5%	0%[59 µM]	26%[57 µM]	3%	/
COC(=O)c1cccc(-n2c(CCC(=O)O)ccc2-c2ccc(OC)cc2)c1	/	-20%	18µM*	12%	?	/
CC(NS(=O)(=O)c1ccc2c(c1)CC(=O)N2C)c1ccccc1 (stereo not drawn)	-9%	-14%	17%	30%	4%	-17
SMILES	PLK1 PBD inh	JMJD2A Tudor	G9a block	HP1b chromo inh	BAZ2B inh	PI5P4K alpha inh
C=CCNC(=O)c1ccccc1NC(=O)C1CCN(S(=O)(=O)c2ccc(SC)cc2)CC1	-5%	-7%	10%	-3%	50µM*	-8
O=C(/C=C/c1ccccc1)NC(=S)NNC(=O)c1cccnc1	-8%	-19%	22µM*	23%	-8%	-25
COc1ccc(NC2CCCN(C(=O)c3ccc(OC)o3)C2)cc1 (stereo not drawn)	-8%	-32%	/	8%	?	2
O=C(O)c1ccc(N/N=C/c2ccncc2)cc1	4%	10%	11%	30%	6%	-4
CC1CCN(CCOc2cccc(Br)c2)CC1	-8%	7.9µM*	7.9µM*	?	56µM*	-2
COc1ccc(/C=N/n2cnc3c(sc(=S)n3-c3ccccc3)c2=O)cc1	-18%	-13%	48%	62%	8%	1
CCOc1cccc(C2C(C(=O)c3cccs3)=C(O)C(=O)N2Cc2cccnc2)c1 (stereo not drawn)	-1%	-13%	56µM*	30%	-29%	-2
CCN(C(=O)c1cccs1)c1nnc(-c2ccncc2)s1	-18%	-7%	-34%[59 µM]	20%	8%	0
COc1ccccc1C1CC(=O)Oc2cc3c(cc21)OCO3 (stereo not drawn)	/	/	35µM*	/	/	/
CC(=O)Nc1ccc(SC[C@H](Cc2ccccc2)N2CCN(CC(C)C)CCC2=O)cc1	34µM*	-27%	-9%[12.7 µM]	41%	-21%	-2
O=C(Nc1ccc2c(c1)OCO2)c1cc(C2CCCCN2S(=O)(=O)Cc2ccccc2)on1 (stereo not drawn)	-5%	/	/	/	/	2
O=S(=O)(NCc1ccccn1)c1ccccc1	-1%	8.9µM*	17%[59 µM]	22%	-1%	-1
O=C(O)c1ccc(N/N=C/c2ccc(F)c(F)c2)cc1	?	-35%	4.5µM*	6%	-30%	-16
COc1ccc(-n2nc(C(=O)NCC(=O)N(C)Cc3ccccc3)c3ccccc3c2=O)cc1OC	3%	-21%	-9%	-4%	6%	-2
